Source: the supplement of paper PMC3545927
Some of the results follow. How many sequences the whole screen found active is unknown.

B1: HC2109 (peptide)
chain: CAYDVVCCSMAGNASASA
B2: FS-1042 (peptide)
chain: CAPEGRRKRTAGNASASA
B3: HC196 (peptide)
chain: CAPEGRTWAQAGNASASA
B4: HC351 (peptide)
chain: CAVDAETHVTAGNASASA
B5: FS-2084 (peptide)
chain: CARRVRSYGQAGNASASA
B6: FS-2779 (peptide)
chain: CARRKREVQMAGNASASA
B7: FS-3165 (peptide)
chain: CARRKREKTQAGNASASA
B8: FS-1373 (peptide)
chain: CALSKRSLRDAGNASASA
B9: FS-1778 (peptide)
chain: CARRKRLPEMAGNASASA
B10: HC670 (peptide)
chain: CAVSKGWRLLAGNASASA
B11: HC425 (peptide)
chain: CAWGENDTDVAGNASASA
B12: HC1223 (peptide)
chain: CALDGVRLHRAGNASASA
B13: HC2145 (peptide)
chain: CALVVTSTWVAGNASASA
B14: HC2188 (peptide)
chain: CAEVWTSTWVAGNASASA
B15: HC1852 (peptide)
chain: CATEPCSGSWAGNASASA
B16: FS-1676 (peptide)
chain: CALRKRDVSVAGNASASA
B17: FS-1644 (peptide)
chain: CALSKRLGRSAGNASASA
B18: FS-2123 (peptide)
chain: CALKKRIKSVAGNASASA
B19: FS-2230 (peptide)
chain: CARRKRSIEEAGNASASA
B20: FS-3029 (peptide)
chain: CARPVRDDSVAGNASASA
B21: FS-2069 (peptide)
chain: CARRKRSPTQAGNASASA
B22: HC2385 (peptide)
chain: CAEVPCHRLSAGNASASA
B23: HC755 (peptide)
chain: CAVAKAVDFIAGNASASA
B24: FS-686 (peptide)
chain: CALRKRLLRDAGNASASA
B25: FS-1682 (peptide)
chain: CARALRNVWQAGNASASA
B26: FS-2301 (peptide)
chain: CARRVRSVILAGNASASA
B27: FS-2376 (peptide)
chain: CARRVRSAEEAGNASASA
B28: FS-2171 (peptide)
chain: CARQPRLVGAAGNASASA
B29: FS-3071 (peptide)
chain: CARRVRSRTHAGNASASA
B30: FS-1686 (peptide)
chain: CARASRDVAQAGNASASA
B31: FS-2892 (peptide)
chain: CARASRDSSEAGNASASA
B32: FS-1883 (peptide)
chain: CALRKRLTPLAGNASASA
B33: FS-1752 (peptide)
chain: CARMKRKVGAAGNASASA

Biological target: furin, P09958
Sequence (P09958 whole entry): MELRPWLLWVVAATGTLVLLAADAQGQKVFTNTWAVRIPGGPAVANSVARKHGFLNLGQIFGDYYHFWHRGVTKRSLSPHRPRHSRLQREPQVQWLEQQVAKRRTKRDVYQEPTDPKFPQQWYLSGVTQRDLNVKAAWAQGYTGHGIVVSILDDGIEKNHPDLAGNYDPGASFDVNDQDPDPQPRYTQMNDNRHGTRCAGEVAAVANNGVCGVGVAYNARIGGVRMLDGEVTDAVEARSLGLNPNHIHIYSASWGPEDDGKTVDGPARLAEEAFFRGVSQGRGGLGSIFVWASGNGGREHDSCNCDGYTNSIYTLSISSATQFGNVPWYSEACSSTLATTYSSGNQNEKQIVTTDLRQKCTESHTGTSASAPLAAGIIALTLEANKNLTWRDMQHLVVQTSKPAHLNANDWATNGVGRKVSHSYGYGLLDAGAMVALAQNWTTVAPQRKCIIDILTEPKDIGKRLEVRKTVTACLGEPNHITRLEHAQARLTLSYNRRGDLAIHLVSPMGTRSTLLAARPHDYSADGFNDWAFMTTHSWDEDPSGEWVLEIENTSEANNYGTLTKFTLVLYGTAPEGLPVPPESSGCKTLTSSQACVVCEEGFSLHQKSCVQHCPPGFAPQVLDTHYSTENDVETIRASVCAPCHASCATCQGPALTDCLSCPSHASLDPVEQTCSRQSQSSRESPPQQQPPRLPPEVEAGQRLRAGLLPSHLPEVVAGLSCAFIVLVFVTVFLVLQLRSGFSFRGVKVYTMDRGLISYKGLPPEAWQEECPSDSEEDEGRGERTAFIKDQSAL
Experiment: furin cleavage Z-score vs untreated control; higher = more cleavage, active = 3.5 or more, inactive = 1 or less, 8 variable residues between constant flanks
How it was run: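 Purified furin cleaved 8-mer peptides that were fused to a cDNA oligonucleotide and held on magnetic beads by their N-terminus. Each 0.01 ml reaction used a 1:10 enzyme:substrate ratio in 50 mM HEPES pH 7.5 with CaCl2 and NaCl and ran 7.5, 15 or 30 min. Released DNA was adapter-tagged by PCR and sequenced, and read counts gave abundance. The cleavage Z-score came from log counts against furin-free reactions, lowess-adjusted and scaled by median absolute deviation.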

Sequence	furin cleavage Z-score (7.5 min)	furin cleavage Z-score (15 min)	furin cleavage Z-score (30 min)
B1	0.403 (inactive)	-1.03 (inactive)	-0.733 (inactive)
B2	7.2 (active)	9.98 (active)	7.54 (active)
B3	0.395 (inactive)	-0.56 (inactive)	-1.92 (inactive)
B4	-2.06 (inactive)	-2.12 (inactive)	-1.23 (inactive)
B5	2.55	4.27 (active)	5.55 (active)
B6	6.69 (active)	7.05 (active)	7 (active)
B7	5.81 (active)	8.48 (active)	5.8 (active)
B8	4 (active)	8.19 (active)	6.86 (active)
B9	0.399 (inactive)	0.463 (inactive)	-1.64 (inactive)
B10	0.0516 (inactive)	-0.975 (inactive)	-0.799 (inactive)
B11	-1.56 (inactive)	-0.446 (inactive)	-2.12 (inactive)
B12	-1.06 (inactive)	0.461 (inactive)	-0.00108 (inactive)
B13	-0.711 (inactive)	-0.969 (inactive)	-0.561 (inactive)
B14	0.933 (inactive)	0.313 (inactive)	0.822 (inactive)
B15	-0.934 (inactive)	-0.739 (inactive)	-1.88 (inactive)
B16	4.02 (active)	6.7 (active)	7 (active)
B17	9.63 (active)	10.3 (active)	7.46 (active)

Sequence	furin cleavage Z-score (7.5 min)	furin cleavage Z-score (15 min)	furin cleavage Z-score (30 min)
B18	-0.488 (inactive)	-0.595 (inactive)	0.647 (inactive)
B19	9.81 (active)	9.11 (active)	9.55 (active)
B20	0.58 (inactive)	-0.207 (inactive)	-0.229 (inactive)
B21	11.3 (active)	13.3 (active)	8.55 (active)
B22	0.65 (inactive)	0.937 (inactive)	2.67
B23	-0.603 (inactive)	-0.471 (inactive)	-1.43 (inactive)
B24	9.49 (active)	11.5 (active)	8.89 (active)
B25	-1.32 (inactive)	1.58	0.167 (inactive)
B26	-0.109 (inactive)	-0.0349 (inactive)	1.3
B27	7.77 (active)	9.29 (active)	6.7 (active)
B28	-0.691 (inactive)	-0.656 (inactive)	-0.39 (inactive)
B29	0.143 (inactive)	0.522 (inactive)	1.9
B30	3.28	3.03	3.8 (active)
B31	-0.582 (inactive)	0.0813 (inactive)	-0.0253 (inactive)
B32	-1.32 (inactive)	-0.87 (inactive)	0.456 (inactive)
B33	2.2	4.54 (active)	4.95 (active)
